Measurements from PubChem BioAssay (NCATS).
Several values for one entry are separate records, joined by “and”; a condition that tells them apart may be missing. Identical values can stand only once. Records with an inconclusive call do not appear. Entries that show only a call come without a potency. Activity calls are given as the source filed them. Unless noted, the call rests on the fitted dose curve; in most records, active means well fitted curve in the direction sought with a large enough effect; inconclusive means small, poorly fitted or top-dose-only effect, or another doubt; inactive means no such curve, though single readings can be large; an effect the other way counts as inactive or inconclusive.

Experiments:
[1] = qHTS assay for small molecule agonists of retinoid X receptor alpha signaling (AID 588544; calls by dose curve); details: HEK293T RXRa-UAS-bla, beta-lactamase reporter, 18 h; 530 nm emission
[2] = target: Retinoic acid receptor RXR-alpha (Homo sapiens) (UniProt P19793); assay: as above; details: HEK293T RXRa-UAS-bla, beta-lactamase reporter, 18 h; series mostly up to 76.7 µM
[3] = target: Thyroid hormone receptor beta (Homo sapiens) (UniProt P10828); assay: qHTS assay for small molecule agonists of thyroid hormone receptor beta signaling (AID 588545; calls by dose curve); details: TR-UAS-bla GripTite HEK 293, beta-lactamase ratio, agonist mode, 18 h, percent of T3 response, DMSO as zero; series mostly up to 76.7 µM
Procedure, shortened: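 TR-UAS-bla-GripTite HEK 293 cells in medium with 2% charcoal/dextran FBS, 0.1 mM NEAA and 1 mM sodium pyruvate were treated with titrated compounds for 18 hrs at 37 C. Beta-lactamase reporter was read with CCF4 dye (ex 405, em 460/530 nm); EC50 from Hill fits.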

[4] = target: Thyroid hormone receptor beta (Homo sapiens) (UniProt P10828); assay: qHTS assay for small molecule antagonists of thyroid hormone receptor beta signaling (AID 588547; active means well fitted inhibition curve with a large enough effect in the signal ratio, with a control signal flat, not every such curve was filed as active; the % refers to the signal ratio;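 further: cells stimulated with 0.4 nM T3 agonist during compound exposure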); details: TR-UAS-bla HEK293, beta-lactamase ratio, antagonist mode, 18 h
Procedure, shortened: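 Inhibition of T3-driven (0.4nM final) beta-lactamase reporter activity was measured over 0.59 nM to 92 uM compound after 18 h at 37 C. The cells were GripTite HEK293 TR-UAS-bla in charcoal/dextran-stripped serum, with CCF4 ratio read-out and IC50 from Hill fits.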

[5] = target: Voltage-gated inwardly rectifying potassium channel KCNH2 (Homo sapiens) (UniProt Q12809); assay: qHTS Assay for Small Molecule Inhibitors of the Human hERG Channel Activity (AID 588834); details: U2OS BacMam hERG, FluxOR thallium flux fluorescence; series mostly up to 46.1 µM;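 further: top concentration of the series differs between compounds; lower thallium flux fluorescence means stronger hERG block; nearly all actives have a fitted effect of over 50% in size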
Procedure, shortened: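 Measured: FluxOR fluorescence after thallium stimulation in U2OS cells transduced with hERG by baculovirus. Compounds pre-incubated around 10 min; medium Opti-MEM with 2% FCS. AC50 from Hill equation.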

[6] = target: Luciferin 4-monooxygenase (Photinus pyralis) (UniProt P08659); assay: Biochemical firefly luciferase enzyme assay for NPC (AID 624030);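 further: purified P. pyralis luciferase at 10 nM with luciferin and ATP substrate; nearly all actives have a fitted effect of over 70% in size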; details: purified P. pyralis luciferase, luminescence, 5 min; series mostly up to 58.6 µM
Procedure, shortened: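 Direct inhibition of firefly luciferase enzyme (10 nM final, 50 mM Tris Acetate) assessed by luminescence within 5 minutes. Percent activity scaled between DMSO and PTC124 positive control, with concentration-effect curves classified by fit quality and response.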

[7] = S16 Schwann cell viability assay (CellTiter-Glo assay) (AID 624031); details: S16 rat Schwann cells viability, 24 h; series mostly up to 57.5 µM;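 further: native untransfected S16 rat Schwann cells; cellular ATP luminescence as a viability measure; nearly all actives have a fitted effect of over 70% in size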
Procedure, shortened: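 Concentration-effect curves come from CellTiter-Glo luminescence of S16 rat Schwann cells after 24 h compound exposure. Each reading was normalized to DMSO wells (0%) and wells without cells, and curves were ranked by r2 and response magnitude.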

[8] = S16 Schwann cell PMP22 intronic element firefly luciferase assay (AID 624032); details: S16 rat Schwann cells, PMP22 element FLuc, 24 h; series mostly up to 57.5 µM; further: nearly all actives have a fitted effect of over 30% in size
Procedure, shortened: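 Luciferase reporter of PMP22 intronic-element expression in stably transfected S16 rat Schwann cells, read by ONE-Glo luminescence after 24 h compound exposure at 37 C. Activity scaled between DMSO (0%) and positive-control PTC124; concentration-effect curves quality-classified.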

[9] = S16 Schwann cell PMP22 intronic element beta-lactamase assay (AID 624044; calls by dose curve; further: nearly all actives have a fitted effect of over 15% in size); details: S16 rat Schwann cells, PMP22 element beta-lactamase FRET, 24 h; series mostly up to 38.3 µM
Procedure, shortened: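 Rat S16 Schwann cells with beta-Lac driven by a PMP22 intronic element, compound-treated 24 h at 37 °C. LiveBLAzer FRET B/G read: 460 nm normalized to potassium clavulanate vs DMSO; 535 nm FRET as viability; concentration-effect curves classified.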

[10] = qHTS assay for small molecule activators of the p53 signaling pathway (AID 651743; active means well fitted activation curve with a large enough effect in the signal ratio, not every such curve was filed as active; the % refers to the signal ratio); details: HCT-116 p53RE-bla, beta-lactamase FRET ratio, 16 h; activation: stronger effect = higher value
Procedure, shortened: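 Screen for p53 pathway agonists uses stably transfected p53RE-bla HCT-116 cells, 4,000 per well, treated 16 h at 37 C with compounds in DMSO.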

[11] = qHTS assay for small molecule disruptors of the mitochondrial membrane potential - 5 hr assay (AID 651755; calls by dose curve; further: nearly all actives have a fitted effect of over 40% in size); details: JC-1-type ratio dye; series mostly up to 92.2 µM
Procedure, shortened: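 HepG2, 2,000 cells/well, overnight attach; cpd or DMSO 5 hr, 37C/5% CO2; Mito-MPS 30 min 37C; fluor 490/535 + 540/590 nm.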

[12] = qHTS assay for small molecule antagonists of retinoid X receptor alpha signaling (AID 588546; active means well fitted inhibition curve with a large enough effect in the signal ratio, with a control signal flat, not every such curve was filed as active; the % refers to the signal ratio;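 further: cells stimulated with 9-cis-retinoic acid as agonist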); details: HEK293T RXRa-UAS-bla, beta-lactamase ratio, antagonist mode; measured here: W530 green channel, cytotoxicity proxy
Procedure, shortened: (§1)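 Beta-lactamase reporter inhibition, read as CCF4 fluorescence ratio (ex 405, em 460/530 nm) after 2 h at RT. HEK293T UAS-bla cells, 2500/well, were stimulated with 9-cis-RA at 500 or 100 nM final alongside test compound for 18 h at 37 C.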

[13] = target: Retinoic acid receptor RXR-alpha (Homo sapiens) (UniProt P19793); assay: as above; details: HEK293T RXRa-UAS-bla, beta-lactamase ratio, antagonist mode
Procedure, shortened: as §1

[14] = qHTS assay for small molecule activators of the nuclear factor-kappa B (NF-kB) signaling pathway (AID 651749; active means well fitted activation curve with a large enough effect in the signal ratio; the % refers to the signal ratio); details: NF-kB-bla ME-180 cells, beta-lactamase FRET ratio, 16 h; stronger effect = higher value
Procedure, shortened: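 Stably transfected ME-180 line; NF-kB response element upstream of beta-lactamase. Treatment: compound or DMSO, 16 hr. Detection: fluorescent FRET substrate.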

[15] = qHTS assay for small molecule agonists of the antioxidant response element (ARE) signaling pathway (AID 651741; active means well fitted activation curve with a large enough effect in the signal ratio; the % refers to the signal ratio; further: potency means the concentration at half of the fitted maximal effect); details: HepG2 ARE-bla reporter, beta-lactamase FRET ratio, 16 h; series mostly up to 96 µM
Procedure, shortened: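 Seeding 2,000 ARE-bla HepG2 cells per well preceded a 5 h incubation at 37 C/5% CO2 and a 16 h compound exposure at 37 C. Beta-lactamase reporter activity was then quantified by fluorescence after 2 h with LiveBLAzer B/G FRET substrate.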

[16] = target: Glutaminase kidney isoform, mitochondrial (Homo sapiens) (UniProt O94925); assay: qHTS for Inhibitors of Glutaminase (GLS): LOPAC Validation (AID 624146); details: glutaminase enzyme activity inhibition; series mostly up to 46.1 µM; further: potency means the concentration at half of the fitted maximal effect; nearly all actives have a fitted effect of over 60% in size
Procedure, shortened: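 Read-out is an Amplex red fluorescence increase coupled through glutamate oxidase and HRP, measured before and after 30 min room-temperature incubation. hKGA is in 45 mM KH2PO4 (pH 8.2) with 0.02% Tween-20; glutamine added as 1mM solution.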

[17] = target: Glucagon-like peptide 1 receptor (Homo sapiens) (UniProt P43220); assay: qHTS of GLP-1 Receptor Agonists: LOPAC Validation (AID 624148); details: GLP-1R agonist cell assay; series mostly up to 46.1 µM;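 further: luminescence from a luciferase reporter switched on by cAMP; higher luminescence signal means agonism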
Procedure, shortened: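 Agonism scored as increased luciferase luminescence driven by cAMP in HEK293 clones carrying GLP-1R. Cells settled 12 hours, received compound for 4-6 hr at 37 deg C, 5% CO2, and were read after 12 min detection reagent at RT.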

[18] = HTS Assay for Allosteric Antagonists of the Human D2 Dopamine Receptor: Hit Validation in HTRF (AID 624455); details: Cells stably expressing D1 dopamine receptor, inhibition mode; series mostly up to 46.1 µM;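 further: stable D1 dopamine receptor cell line scored for blocking the D1 response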
Procedure, shortened: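 Hits were examined in an HTRF assay using cells stably expressing the D1 dopamine receptor, scoring inhibition of the D1-mediated response. The preceding primary screen tracked calcium flux after an EC80 dopamine addition in force-coupled, inducible Hek293 Trex D2 cells.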

Sequence of Thyroid hormone receptor beta (Homo sapiens) (P10828 whole entry, looked up): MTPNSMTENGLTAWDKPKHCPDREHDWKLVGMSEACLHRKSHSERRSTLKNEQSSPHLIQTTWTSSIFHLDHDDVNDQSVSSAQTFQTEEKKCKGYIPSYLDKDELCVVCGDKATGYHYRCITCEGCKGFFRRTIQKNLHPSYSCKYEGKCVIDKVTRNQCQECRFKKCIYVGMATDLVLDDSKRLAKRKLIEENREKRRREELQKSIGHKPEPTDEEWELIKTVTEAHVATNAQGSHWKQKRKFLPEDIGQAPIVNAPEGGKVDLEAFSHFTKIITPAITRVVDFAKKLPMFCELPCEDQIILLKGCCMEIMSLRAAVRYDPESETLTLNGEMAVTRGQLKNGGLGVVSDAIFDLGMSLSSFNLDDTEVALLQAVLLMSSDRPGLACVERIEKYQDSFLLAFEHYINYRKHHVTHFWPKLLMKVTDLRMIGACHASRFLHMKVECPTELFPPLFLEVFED
Sequence of Voltage-gated inwardly rectifying potassium channel KCNH2 (Homo sapiens) (Q12809 whole entry, looked up): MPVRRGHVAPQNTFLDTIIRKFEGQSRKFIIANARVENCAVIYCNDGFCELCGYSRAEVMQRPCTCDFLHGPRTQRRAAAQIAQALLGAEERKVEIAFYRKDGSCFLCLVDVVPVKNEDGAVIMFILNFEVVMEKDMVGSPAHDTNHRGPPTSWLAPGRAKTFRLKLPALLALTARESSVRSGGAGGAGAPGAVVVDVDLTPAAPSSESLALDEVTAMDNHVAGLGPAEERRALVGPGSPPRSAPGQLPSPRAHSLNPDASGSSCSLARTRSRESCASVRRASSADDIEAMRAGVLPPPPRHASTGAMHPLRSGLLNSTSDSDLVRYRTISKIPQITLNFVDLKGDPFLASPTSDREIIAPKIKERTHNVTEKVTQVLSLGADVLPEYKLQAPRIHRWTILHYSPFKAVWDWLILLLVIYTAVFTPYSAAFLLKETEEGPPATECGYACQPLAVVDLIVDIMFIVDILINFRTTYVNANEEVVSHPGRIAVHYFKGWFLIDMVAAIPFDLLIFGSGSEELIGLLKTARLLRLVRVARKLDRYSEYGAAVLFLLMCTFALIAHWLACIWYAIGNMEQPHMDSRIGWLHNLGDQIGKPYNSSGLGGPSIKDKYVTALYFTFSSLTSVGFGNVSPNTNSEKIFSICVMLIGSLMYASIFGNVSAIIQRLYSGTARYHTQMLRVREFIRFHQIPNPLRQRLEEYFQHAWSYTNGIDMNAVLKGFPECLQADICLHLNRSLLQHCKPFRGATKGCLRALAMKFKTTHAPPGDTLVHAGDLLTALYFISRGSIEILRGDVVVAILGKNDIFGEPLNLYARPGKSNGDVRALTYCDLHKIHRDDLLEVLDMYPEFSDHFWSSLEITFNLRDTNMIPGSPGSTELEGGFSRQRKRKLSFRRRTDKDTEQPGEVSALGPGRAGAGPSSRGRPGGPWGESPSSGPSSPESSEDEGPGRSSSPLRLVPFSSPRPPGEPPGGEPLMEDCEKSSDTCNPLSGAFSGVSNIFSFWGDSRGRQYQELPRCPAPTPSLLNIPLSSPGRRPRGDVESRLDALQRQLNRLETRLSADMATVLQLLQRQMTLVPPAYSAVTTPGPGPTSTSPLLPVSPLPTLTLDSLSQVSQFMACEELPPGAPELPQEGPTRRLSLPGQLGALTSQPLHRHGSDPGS
Sequence of Retinoic acid receptor RXR-alpha (Homo sapiens) (P19793 whole entry, looked up): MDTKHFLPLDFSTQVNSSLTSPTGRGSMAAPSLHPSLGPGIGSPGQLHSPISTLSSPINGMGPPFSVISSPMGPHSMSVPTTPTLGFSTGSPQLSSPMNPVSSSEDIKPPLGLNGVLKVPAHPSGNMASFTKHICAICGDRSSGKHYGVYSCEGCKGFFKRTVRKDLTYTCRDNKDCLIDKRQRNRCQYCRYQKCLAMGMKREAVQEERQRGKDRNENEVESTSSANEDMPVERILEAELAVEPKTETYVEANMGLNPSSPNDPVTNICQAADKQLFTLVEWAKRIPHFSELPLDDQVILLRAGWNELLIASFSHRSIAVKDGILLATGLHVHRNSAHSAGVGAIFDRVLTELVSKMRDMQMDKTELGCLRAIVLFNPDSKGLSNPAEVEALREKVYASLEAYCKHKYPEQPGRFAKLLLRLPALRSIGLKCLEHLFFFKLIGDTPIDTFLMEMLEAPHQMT
Sequence of Luciferin 4-monooxygenase (Photinus pyralis) (P08659 whole entry, looked up): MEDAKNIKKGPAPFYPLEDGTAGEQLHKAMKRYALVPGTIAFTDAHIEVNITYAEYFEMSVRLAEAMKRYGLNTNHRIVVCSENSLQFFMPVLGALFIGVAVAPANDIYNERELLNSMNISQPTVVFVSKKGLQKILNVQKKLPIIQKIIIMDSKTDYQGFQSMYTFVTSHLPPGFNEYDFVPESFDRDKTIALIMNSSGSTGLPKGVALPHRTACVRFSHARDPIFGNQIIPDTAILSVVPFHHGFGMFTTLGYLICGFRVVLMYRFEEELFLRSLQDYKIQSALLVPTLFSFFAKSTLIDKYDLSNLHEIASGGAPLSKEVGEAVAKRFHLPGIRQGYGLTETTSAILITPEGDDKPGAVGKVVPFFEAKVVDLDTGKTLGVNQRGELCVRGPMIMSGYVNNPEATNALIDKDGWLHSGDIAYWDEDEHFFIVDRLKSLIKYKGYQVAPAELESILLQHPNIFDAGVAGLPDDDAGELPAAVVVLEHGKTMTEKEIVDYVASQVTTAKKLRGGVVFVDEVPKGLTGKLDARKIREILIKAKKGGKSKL
Sequence of Glucagon-like peptide 1 receptor (Homo sapiens) (P43220 whole entry, looked up): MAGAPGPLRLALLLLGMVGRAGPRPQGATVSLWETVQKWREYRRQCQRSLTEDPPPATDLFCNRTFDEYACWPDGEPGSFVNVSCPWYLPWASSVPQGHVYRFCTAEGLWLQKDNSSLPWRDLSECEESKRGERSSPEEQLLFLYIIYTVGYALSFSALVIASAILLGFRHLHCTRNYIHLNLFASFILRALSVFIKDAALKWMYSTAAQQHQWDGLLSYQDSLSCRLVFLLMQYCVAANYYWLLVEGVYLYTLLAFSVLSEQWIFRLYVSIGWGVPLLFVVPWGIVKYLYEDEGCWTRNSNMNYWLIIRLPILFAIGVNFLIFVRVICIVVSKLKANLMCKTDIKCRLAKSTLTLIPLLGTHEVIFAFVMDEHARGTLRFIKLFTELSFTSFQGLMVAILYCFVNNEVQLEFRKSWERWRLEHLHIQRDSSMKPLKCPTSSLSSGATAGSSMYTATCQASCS
Sequence of Glutaminase kidney isoform, mitochondrial (Homo sapiens) (O94925 whole entry, looked up, canonical isoform): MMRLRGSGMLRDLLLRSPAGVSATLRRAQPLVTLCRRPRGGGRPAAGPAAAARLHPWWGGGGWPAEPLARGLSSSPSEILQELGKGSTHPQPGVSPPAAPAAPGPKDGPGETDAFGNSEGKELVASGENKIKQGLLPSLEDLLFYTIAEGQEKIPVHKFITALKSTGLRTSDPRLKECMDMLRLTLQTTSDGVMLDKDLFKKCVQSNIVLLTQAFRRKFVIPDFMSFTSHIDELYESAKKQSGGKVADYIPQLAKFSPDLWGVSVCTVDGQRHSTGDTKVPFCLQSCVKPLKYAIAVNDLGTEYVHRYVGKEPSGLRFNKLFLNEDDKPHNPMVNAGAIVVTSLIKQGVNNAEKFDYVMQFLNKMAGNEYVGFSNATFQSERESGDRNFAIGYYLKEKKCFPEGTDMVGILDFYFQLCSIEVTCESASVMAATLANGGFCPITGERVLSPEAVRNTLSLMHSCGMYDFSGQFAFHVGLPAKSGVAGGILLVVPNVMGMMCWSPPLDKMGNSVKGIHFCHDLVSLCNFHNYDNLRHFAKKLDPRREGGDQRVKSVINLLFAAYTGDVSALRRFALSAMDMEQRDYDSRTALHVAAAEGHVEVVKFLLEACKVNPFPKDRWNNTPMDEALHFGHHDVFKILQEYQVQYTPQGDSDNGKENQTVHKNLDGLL

Row | Structure (SMILES) | max response [1] | Potency [2] | outcome [3] | activity change % (negative = inhibition) [4] | Potency [5] | Potency [6] | Potency [7] | Potency [8] | Potency [9] | activation [10] | Potency [11] | max response [12] | max response [13] | activation [14] | Potency [15] | Potency [16] | outcome [17] | Potency [18]
1 | CC(C)CCON=O | 4.6% | inactive | inactive | -6.62% (inactive) | inactive | inactive | inactive | inactive | inactive | -3.9% (inactive) | inactive | – | – | – | – | – | – | –
2 | O=C/C=C/c1ccccc1 | 4.89% and -11.3% | inactive | inactive | 12.8% (inactive) and -9.11% (inactive) | inactive | inactive | inactive | inactive | inactive | -1.3% (inactive) and 1.6% (inactive) | inactive | -5.91% and -8.21% | 12.1% (inactive) and 26.2% (inactive) | -1.46% (inactive) and -0.692% (inactive) | – | – | – | –
3 | O=C(O)C(Cl)(Cl)Cl | -1.61% and -5.9% | inactive | inactive | 2.2% (inactive) and 9.95% (inactive) | inactive | inactive | inactive | inactive | inactive | 0.586% (inactive) and -1.1% (inactive) | inactive | -1.09% | -6.5% (inactive) | – | inactive | – | – | –
4 | O=C(O)c1cc[c]([Hg][Cl])cc1 | – | – | inactive | -18.8% (inactive) | inactive | – | – | – | – | 10.2% (inactive) | – | – | – | 4.33% (inactive) | 30.6 µM (active) | 3.55 µM (active) | inactive | inactive
5 | C=CCN=C=S | 2.45% | inactive | inactive | – | inactive | inactive | inactive | inactive | inactive | -0.403% (inactive) | inactive | -9.62% | 5.52% (inactive) | -1.41% (inactive) | inactive | – | – | –
6 | S=C=S | -8.91% | inactive | inactive | 5.87% (inactive) | inactive | inactive | inactive | inactive | inactive | -0.789% (inactive) | inactive | -8.84% | 10.2% (inactive) | -0.146% (inactive) | inactive | – | – | –
7 | COC1=CC(=O)O[C@@H](/C=C/c2ccccc2)C1 | – | – | inactive | -5.64% (inactive) | inactive | – | – | – | – | -5.52% (inactive) | inactive | 0.406% | 18.3% (inactive) | -0.734% (inactive) | 5.31 µM (active) | – | – | –
8 | ClC(Cl)(Cl)Cl | -19.2% and -11.8% | inactive | inactive | -13.7% (inactive) and 5.43% (inactive) | inactive | inactive | inactive | inactive | inactive | -0.523% (inactive) and 1.98% (inactive) | inactive | -0.129% | 1.39% (inactive) | 2.09% (inactive) and -0.921% (inactive) | inactive | – | – | –
